# Source: PubChem BioAssay AID1851 (National Center for Advancing Translational Sciences (NCATS), 2009)
# “And” between values parts separate entries of the source, which are not always exact repeats. Equal values may be shown once. Among all 16,000 compounds or so, about 5,700 (36%) were called active. Another 24% or so got no clear call; they are omitted. Calls follow the shape of the dose curve; as a rule, active = well fitted curve in the direction sought with a large enough effect; inconclusive = small, poorly fitted or top-dose-only effect, or effect the other way; inactive = no such curve, though single readings can be large or run the other way. This is one part of the list.
# Target: Cytochrome P450 1A2 (Homo sapiens) (UniProt P05177)
# Sequence (P05177 whole entry, looked up): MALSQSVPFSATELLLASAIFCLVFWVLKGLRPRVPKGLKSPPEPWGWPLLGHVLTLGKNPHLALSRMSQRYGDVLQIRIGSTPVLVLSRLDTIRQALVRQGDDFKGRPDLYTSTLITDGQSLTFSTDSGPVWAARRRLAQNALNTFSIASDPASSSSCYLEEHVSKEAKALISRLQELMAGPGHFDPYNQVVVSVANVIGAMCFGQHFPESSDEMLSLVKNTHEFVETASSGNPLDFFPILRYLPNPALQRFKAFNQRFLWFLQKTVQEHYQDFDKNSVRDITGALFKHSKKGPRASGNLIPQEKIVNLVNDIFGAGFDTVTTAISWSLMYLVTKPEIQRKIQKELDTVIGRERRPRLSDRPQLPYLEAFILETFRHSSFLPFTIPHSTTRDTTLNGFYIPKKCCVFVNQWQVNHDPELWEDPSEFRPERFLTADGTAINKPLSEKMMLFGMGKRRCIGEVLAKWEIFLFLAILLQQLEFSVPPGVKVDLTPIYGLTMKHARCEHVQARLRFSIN
# Assay: Cytochrome panel assay with activity outcomes
# Conditions: recombinant CYP, pro-luciferin dealkylation, luminescence, p450-cyp1a2; series mostly up to 57.1 µM; activity, negative = inhibition: at the top concentration
# % is scaled to controls: 0 for no effect and ±100 for the full control effect.
SMILES,"activity, negative = inhibition",AC50
Cn1c(=O)c(-c2ccccc2)nc2cnc(Nc3ccccc3)nc21,–,15.8 µM (active)
Cn1c(=O)c2[nH]c(CSCc3ccccc3)nc2n(C)c1=O,-15.4% [at 2.29 µM] (inactive),–
O=C1C2=C(NC(=S)NC2c2ccc(Cl)cc2)NC(c2ccc(Cl)cc2)N1c1ccc(Cl)cc1 (configuration not stated),–,12.6 µM (active)
COc1ccc(Oc2ncc3nc(C)c(=O)n(C[C@H]4CCCO4)c3n2)cc1,–,12.6 µM (active)
COCC(C)NCc1cccc([N+](=O)[O-])c1 (configuration not stated),-12.9% (inactive),–
O=C(O)C1(C(=O)O)CCN(S(=O)(=O)c2ccccc2)CC1,13.9% [at 2.29 µM] (inactive),–
COc1ccc(C(=O)N2CCC[C@@]3(CCN(C(=O)Nc4cccc(C#N)c4)C3)C2)cc1,11.5% (inactive),–
COCCCN1C(=O)C(=O)/C(=C(/O)c2ccc(OC)cc2C)C1c1cccnc1 (configuration not stated),3% (inactive),–
Cc1ccc(S(=O)(=O)N2CCN(C(=O)C3COc4ccccc4O3)CC2)cc1C (configuration not stated),-49% (inactive),–
COc1ccc([N+](=O)[O-])cc1NCc1ccccc1C,–,2.82 µM (active)
O=C(O)CCC(=O)c1ccc(Cl)cc1,-17.8% [at 11.4 µM] (inactive),–
CC(C)(C)c1nnc(NC(=O)NS(=O)(=O)c2ccccc2)s1,-30% (inactive),–
O=C(NCCO[N+](=O)[O-])c1cccnc1,-19.7% (inactive),–
Cn1nccc1C(=O)Nc1ccc(Cl)cc1,–,4.47 µM (active)
COCCNc1ccnc(-c2ccccc2CN(C)C)n1,–,5.01 µM (active)
N#C[C@H]1CN[C@H](N)N[C@@H]1N,-11.6% [at 2.29 µM] (inactive),–
C[C@@]12CC[C@@H]3c4ccc(O)cc4CC[C@H]3[C@H]1C[C@@H](O)[C@H]2O,-6.98% [at 25.6 µM] (inactive),–
CSc1nsc(SC)c1C(=O)Nc1ccc(C)cc1,–,7.08 µM (active)
Cc1cccc(C2NC(=O)c3c(sc(C)c3C)N2)c1O (configuration not stated),–,3.55 µM (active)
N#Cc1cccc(-c2nc(NCCN3CCOCC3)c3ccccc3n2)c1,–,1 µM (active)
COc1ccc(NC(=O)CN2c3cccc4cccc(c34)S2(=O)=O)cc1,–,3.16 µM (active)
CC(C)OC(=O)C(C)(C)Oc1ccc(C(=O)c2ccc(Cl)cc2)cc1,–,5.01 µM (active)
N#Cc1ccc(CN2CCC3(CC2)CCN(C(=O)c2cc(C(F)(F)F)cc(C(F)(F)F)c2)CC3)cc1,-8.67% (inactive),–
COc1ccccc1CN1CC[C@@]2(CCCN(C(=O)c3c(C)noc3C)C2)C1,12.4% (inactive),–
CCCn1nnnc1NC(=O)COc1ccc(Cl)cc1C,–,14.1 µM (active)

SMILES,"activity, negative = inhibition",AC50
CC(C(=O)Nc1cccnc1)N1C(=O)C2C3C=CC(C3)C2C1=O (configuration not stated),-24.9% (inactive),–
CC(C)(N=NC(C)(C)C1=NCCN1)C1=NCCN1,-3.55% [at 11.4 µM] (inactive),–
CC(C)COc1ccc(C(=O)Nc2scc(-c3ccc(Cl)cc3Cl)c2C(N)=O)cc1,–,inactive
COc1cc(C(=O)NC(=S)Nc2ccc3oc(=O)ccc3c2)cc(OC)c1OC,-0.189% (inactive),–
CCOC(=O)c1c(NC(=O)c2ccc(N3CCOCC3)c([N+](=O)[O-])c2)sc(C)c1C,2.45% (inactive),–
O=C(Nc1ccc(F)cc1)c1ccc(-n2ccnc2)nc1,–,0.501 µM (active)
Cc1cc(OC(=O)c2ccccc2Cl)cc(=O)n1C,–,3.55 µM (active)
COC(=O)C(C)Sc1nc2c(cnn2-c2ccc(C)cc2)c(=O)[nH]1 (configuration not stated),–,2.51 µM (active)
CN(Cc1cccc2ccccc12)Cc1cccc2ccccc12,–,3.16 µM (active)
COc1cc(-c2nc3ccccn3c2/N=C/c2ccccc2)ccc1O,–,3.16 µM (active)
COc1ccc(O[C@H]2C=C[C@@H](c3ccccc3)O[C@H]2COC(=O)CC/C(C)=N\O[C@@H](C)c2cc(-c3c(C)cc(C)cc3C)no2)cc1,-2.73% [at 11.4 µM] (inactive),–
O=C(NCc1n[nH]c(=S)n1-c1ccccc1)c1ccc(S(=O)(=O)N2CCOCC2)cc1,-2.11% (inactive),–
NC(=O)C1(NC(=O)[C@@H]2CC3(CC(c4cccc(NC(=O)c5cc([N+](=O)[O-])cc([N+](=O)[O-])c5)c4)=NO3)CN2C(=O)c2ccccc2)CC1 (some centres not stated),-6.89% (inactive),–
COc1ccc(NC(=O)COc2ccc(CNCCCN3CCOCC3)cc2OC)cc1,-19.7% (inactive),–
CC(C)Cn1c(-c2nn(C)cc2Cl)n[nH]c1=S,–,25.1 µM (active)
Cc1nn(-c2ccccc2)c2c1C(c1ccc(O)c(O)c1)N1C(=N2)C(Nc2ccccc2)=Nc2ccccc21 (configuration not stated),-3.72% (inactive),–
C/C(CCN1CCc2nc(-c3ccccc3)c(-c3ccccc3)cc2C1)=N\O[C@@H](C)c1cn([C@H](CO)Cc2ccccc2)nn1,1.6% [at 11.4 µM] (inactive) and -0.819% [at 11.4 µM] (inactive),–
COc1ccc(CNc2cc(-c3ccoc3)ncn2)c(OC)c1,–,15.8 µM (active)
O=C(CSc1nnc(-c2ccncc2)n1Cc1ccccc1)Nc1nccs1,–,11.2 µM (active)
Cc1cc(S(=O)(=O)NCCN(C)C)c(C)s1,-1.69% (inactive),–
Cn1c(=O)c2c(ncn2CCO)n(C)c1=O,-8.78% [at 25.6 µM] (inactive),–
CC(C)CC(C(=O)NCC1CCCO1)N(C(=O)Cn1nnc(-c2ccc(F)cc2)n1)c1cccc(C(F)(F)F)c1 (configuration not stated),7.02% (inactive),–
Brc1ccc(-c2csc(N3CCC(c4ccccc4)C3)n2)cc1 (configuration not stated),–,2.51 µM (active)
C=C1C(=O)C=C2CN(C(=O)c3ccccc3)[C@@](Cc3ccc(F)cc3)(C(=O)OC)[C@@H]12,–,15.8 µM (active)
COc1cccc(Cn2c(=O)c(-c3cccs3)nc3cnc(OC)nc32)c1,–,3.16 µM (active)

SMILES,"activity, negative = inhibition",AC50
O=c1c(-c2ccc(F)cc2)nc2cnc(N3CCOCC3)nc2n1Cc1cccs1,–,12.6 µM (active)
CCC(=O)O[C@@H]1[C@H](C)O[C@H](O[C@H]2[C@@H](N(C)C)[C@H](O)[C@@H](O[C@@H]3[C@@H](CC=O)C[C@@H](C)[C@@H](O)/C=C\C=C/C[C@@H](C)OC(=O)C[C@@H](OC(=O)CC)[C@H]3OC)O[C@H]2C)C[C@]1(C)O,-13.6% [at 25.6 µM] (inactive),–
COc1ccc(CCNc2nc(-c3cccnc3)cs2)cc1OC,–,0.355 µM (active)
O=C(O)/C=C\C(=O)Nc1ncn[nH]1,-8.55% [at 11.4 µM] (inactive),–
CCc1ccccc1OC[C@@H](O)CN[C@H]1CCCc2ccccc21,–,12.6 µM (active)
COc1cccc(NC(=O)c2oc3ccccc3c2NC(C)=O)c1,–,2.51 µM (active)
Cc1ccccc1-n1cnc2cc(NCc3cccs3)ccc21,–,5.62 µM (active)
Cc1ccc(C(CC(N)=O)c2ccco2)cc1 (configuration not stated),-5.6% (inactive),–
CCOC(=S)SCC(=O)O,-12.2% [at 11.4 µM] (inactive),–
OCCN1CCN(CCC=C2c3ccccc3Sc3ccc(Cl)cc32)CC1,–,15.8 µM (active)
CO[C@H]1COC(=O)[C@@H](C)COC(=O)[C@@H](Cc2ccccc2)NC(=O)C/C=C\[C@H]1C,4.52% [at 11.4 µM] (inactive),–
CCOC(=O)COc1c(C=O)cc(Br)cc1OC,–,4.47 µM (active)
CS(=O)(=O)N1N=C(c2ccc(Br)cc2)CC1c1ccc2c(c1)OCO2 (configuration not stated),–,3.55 µM (active)
O=S(Cc1ccccc1)CC(O)(c1ccccc1)c1ccccc1 (configuration not stated),-15.5% (inactive),–
N=C(N)c1ccccc1,-7.52% (inactive),–
CCNC(=O)C/C(C)=N/NC(=O)C12CC3CC(CC(C3)C1)C2,12.5% (inactive),–
COC(=O)N1CCC2(CCN(Cc3cc(C(F)(F)F)cc(C(F)(F)F)c3)CC2)CC1,-19.2% (inactive),–
CCc1ccc2[nH]c(O)c(N=Nc3nc(-c4ccccc4)cs3)c2c1,–,10 µM (active)
Cn1c(O)c(C(C#N)=C2N=c3ccccc3=N2)c2ccccc21,–,1.58 µM (active)
COc1ccc(NC(=O)c2cccs2)c([N+](=O)[O-])c1,–,3.16 µM (active)
N#CC(C#N)=NNc1ccc2cn[nH]c2c1,–,1.26 µM (active)
Cc1nc2cnc(N3CCN(C)CC3)nc2n(CCc2ccccc2)c1=O,–,10 µM (active)
CC1(C)CCC2=C(O1)c1ccccc1C(=O)C2=O,–,3.98 µM (active)
CCS(=O)(=O)N1CCC(C(=O)NCc2ccc(F)cc2Cl)CC1,-25.9% (inactive),–
CCN(CC)Cc1c(O)ccc2c(=O)c(Oc3ccccc3OC)coc12,39.3% (inactive),–

SMILES,"activity, negative = inhibition",AC50
Cc1cc(C(F)F)n2nc(C(=O)Nc3cccnc3Cl)nc2n1,-20% (inactive),–
O=C(NC(Cc1ccccc1)C(=O)O)/C(=C\c1ccco1)NC(=O)c1ccc(Br)cc1 (configuration not stated),-18.5% (inactive),–
CC1(C)S[C@@H]2[C@H](NC(=O)[C@H](C(=O)O)c3ccsc3)C(=O)N2[C@H]1C(=O)O,-3.26% [at 25.6 µM] (inactive),–
Cc1cccc(OCCn2c(S(=O)(=O)O)nc3ccccc32)c1,-12.6% (inactive),–
CCc1ccc(-c2ccc(C(=O)C(F)(F)F)[nH]2)cc1,–,1.12 µM (active)
O=C1C(=O)N(Cc2ccc(Cl)c(Cl)c2)c2ccccc21,–,12.6 µM (active)
Cc1cc(C)cc(NC(=O)N2CCCC2C(=O)Nc2ccc(-n3cnnn3)c(C)c2)c1 (configuration not stated),-14.1% (inactive),–
C[C@H](CN(C)C)C(O)(c1ccccc1)c1ccccc1,5.76% [at 11.4 µM] (inactive),–
Cc1cccc(Nc2cc(Cl)nc(SCC(=O)O)n2)c1C,0.128% (inactive),–
Cc1ccc(NC(=S)/C(=C(\[O-])c2ccc(C)c([N+](=O)[O-])c2)[n+]2ccccc2)cc1C,–,14.1 µM (active)
COC(=O)CSc1nnc(CNc2ccc(Cl)cc2)n1-c1ccccc1,–,12.6 µM (active)
CCOc1ccc(Cl)cc1CNCCNCCO,–,15.8 µM (active)
O=C1[C@H]2[C@H]3[C@H](O)[C@H](O)C/C(=N/OC[C@@H](O)COCc4ccco4)[C@@H]3CC[C@@H]2C(=O)N1C[C@@H]1CCCO1,6.9% [at 11.4 µM] (inactive),–
CCN(CC(=O)Nc1ccc([N+](=O)[O-])cc1OC)c1ccccc1,–,12.6 µM (active)
Nc1cc(Cl)ccc1Oc1ccccc1,–,7.94 µM (active)
COC(=O)c1ccccc1OCC(=O)N1CCN(c2ccc(OC)cc2)CC1,-17.2% (inactive),–
N=C(N)SCC(=O)O,-10.2% [at 2.29 µM] (inactive),–
O=C(c1cnccn1)N1CCC2(CC1)CN(Cc1cc(C(F)(F)F)cc(C(F)(F)F)c1)C2,-8.7% (inactive),–
CS(=O)(=O)Nc1cccc(-c2ccc3ncnc(Nc4ccccc4)c3c2)c1,–,1 µM (active)
CCCCN1CCC(CCC(=O)c2cc(Cl)c(N)cc2OC)CC1,-39% (inactive),–
COc1cccc(-c2nc(N(C)Cc3ccco3)c3ccccc3n2)c1,–,0.316 µM (active)
CN(C)c1cc(-c2cccc(NS(C)(=O)=O)c2)ncn1,–,1.26 µM (active)
